Screening data (PubChem)
The list is not random: actives were taken first. Their share in the collection is about 2.9%.
DRV1 agonist: qHTS for Agonists of Human Resolvin D1 Receptor DRV1. Probable G-protein coupled receptor 32 (Homo sapiens), O75388. CHO-K1 GPR32 beta-arrestin PathHunter luminescence, 90 min; zero percent set by DMSO-only wells. activation, % at 76.9 µM. actives 2.5% (n = 48,000). AID 1346428, 2018;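 active = activation of at least 60% and not above a set upper limit, about 1 call in 100 departs from these limits; inconclusive = activation of 40% to 60%, or above that upper limit; inactive = activation under 40%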; also: 0% is about no effect
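Agonism was scored by beta-Gal fragment complementation (chemiluminescent read, 1 h detection at ambient temperature) reporting beta-arrestin binding to GPR32 in engineered CHO-K1 cells. Compound treatment lasted 90 min at 37 C, normalized to a DMSO basal control.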
GALC G270D act: A Novel Cell-Based Assay to Identify Small Molecules for B -Galactocerebrosidase | P54803 | 145M-Twi-hGALC-G270D cells (Twitcher mouse brain line with human GALC G270D), HMU-beta-Gal fluorescence, 48 h | Potency, µM (highest dose often 57.5 µM), hits mostly activators | actives 0.1% (n = 45,000); also: potency is read from the fitted curve at half-maximal effect; 0% is about no effect; nearly all actives have a fitted effect of over 65% in size
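Live 145M-Twi cells (Twitcher mouse brain-derived, GALC-null) stably expressing human GALC-G270D, with a wild-type GALC line, were compound-treated. Residual GALC activity was then read as fluorescence from 0.1 mM final HMU-β-gal at pH 5.2; higher signal means activation.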
PTAP-TSG101 blk: qHTS Validation Assay for Inhibitors of HIV-1 Budding by Blocking the Interaction of PTAP/TSG101: Sytravon Library Screen | Fluorescence polarization, FITC-PTAP peptide/Tsg101, 20 min | Potency, µM (highest dose often 115 µM), actives largely listed as inhibitors | 44,000 tested, under 10 active; also: potency is read from the fitted curve at half-maximal effect; 0% is about no effect
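The Tsg101 binding domain, at 10 uM final, is mixed with compound and a FITC peptide bearing the PTAP motif (50 nM final). After 20 min at r.t., polarization is measured; actives defined by CRC class, efficacy cut-off 60% inhibition.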
B2AR arrestin ag: qHTS assay of beta-arrestin-biased ligands of beta2-adrenergic receptor: NCGC Sytravon Library Screen | 44,000 tested, under 10 active | Beta-2 adrenergic receptor (Homo sapiens), P07550 | HTLA Tango cells, beta-arrestin recruitment, luciferase luminescence, 18 h | Potency, µM (titrated, usually from 46.1 µM), most hits filed as activators;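 also: potency is read from the fitted curve at half-maximal effect; 0% = DMSO and full agonism = EC100 isoproterenol or metaproterenol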
Target sequence (P07550 whole entry, looked up): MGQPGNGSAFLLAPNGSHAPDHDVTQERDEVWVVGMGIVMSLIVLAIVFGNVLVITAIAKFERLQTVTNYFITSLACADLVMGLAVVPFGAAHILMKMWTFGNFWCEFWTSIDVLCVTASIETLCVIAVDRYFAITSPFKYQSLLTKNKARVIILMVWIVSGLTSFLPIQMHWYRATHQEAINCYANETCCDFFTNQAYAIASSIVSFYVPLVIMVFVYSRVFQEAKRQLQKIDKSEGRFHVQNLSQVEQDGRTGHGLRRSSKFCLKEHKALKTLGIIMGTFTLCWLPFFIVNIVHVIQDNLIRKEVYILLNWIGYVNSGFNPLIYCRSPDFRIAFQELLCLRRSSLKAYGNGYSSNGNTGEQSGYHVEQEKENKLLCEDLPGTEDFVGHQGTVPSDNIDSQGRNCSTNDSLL
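First, Tango cells carrying beta2-AR and beta-arrestin fusions received compound up to 46 microM. After 18 hr at 37 degrees C, luciferase substrate was added for 15 minutes, then luminescence gave %Activity for curve fitting.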
* = called active by the depositor. Unless noted, calls follow the shape of the dose curve; as a rule, active = well fitted curve in the direction sought with a large enough effect; inconclusive = small, poorly fitted or top-dose-only effect, or another doubt; inactive = no such curve, though single readings can be large; an effect the other way counts as inactive or inconclusive.

Screening COc1cc2c(cc1OC)C(c1ccc(F)cc1)N(c1cccc(C#N)c1)C(=O)C2 (centres undefined) returned DRV1 agonist 9, PTAP-TSG101 blk inactive and B2AR arrestin ag inactive.
`CCCCN(CC)C(=O)CCn1c(=O)c2cccn2c2cccnc21` gave DRV1 agonist -13, GALC G270D act inactive, PTAP-TSG101 blk inactive and B2AR arrestin ag inactive.
Screening CC1=CC(=O)c2ccccc2C1=O returned DRV1 agonist 62* and GALC G270D act inactive.
Screening CCC(=O)N1CCc2cc(S(=O)(=O)N(C)c3cccc(C)c3)ccc21 returned DRV1 agonist 63*, GALC G270D act inactive, PTAP-TSG101 blk inactive and B2AR arrestin ag inactive.
`CO/N=C(\C(=O)O)c1csc(NC(=O)CCl)n1` gave DRV1 agonist -46 and GALC G270D act inactive.
Screening CC(=O)c1ccc(N2CCN(C(=O)C3CCN(S(=O)(=O)c4ccc(Br)s4)CC3)CC2)cc1 returned DRV1 agonist 87*, GALC G270D act inactive, PTAP-TSG101 blk inactive and B2AR arrestin ag inactive.
`Cc1cc(C)c(NC(=O)Cn2c(=O)n(CCC(=O)N3CCc4ccccc4C3)c(=O)c3ccccc32)c(C)c1` gave DRV1 agonist 22, GALC G270D act inactive, PTAP-TSG101 blk inactive and B2AR arrestin ag inactive.
`CC(C)NCC(O)c1ccc(O)c(O)c1` (centres undefined) gave DRV1 agonist -1 and GALC G270D act inactive.
For C[C@@H](O)[C@H]1C(=O)N2C(C(=O)O)=C([C@H]3CCCO3)S[C@H]12 the results were DRV1 agonist -4 and GALC G270D act inactive.
C/C(=C(\CCO)SS/C(CCO)=C(\C)N(C=O)Cc1cnc(C)nc1N)N(C=O)Cc1cnc(C)nc1N was read as DRV1 agonist 35 and GALC G270D act inactive.
`CCc1ccccc1S(=O)(=O)Cc1ccc(C(=O)NCCc2ccc(Cl)cc2)o1` gave DRV1 agonist 66*, GALC G270D act inactive, PTAP-TSG101 blk inactive and B2AR arrestin ag inactive.
For COc1ccc(NC(=O)c2coc(=O)c3ccccc23)cc1OC the results were DRV1 agonist -11, GALC G270D act inactive, PTAP-TSG101 blk inactive and B2AR arrestin ag inactive.
Screening Cc1ccc(NC(=O)CC2Oc3ccc(C)cc3NC2=O)c(C)c1 (centres undefined) returned DRV1 agonist 0, GALC G270D act inactive, PTAP-TSG101 blk inactive and B2AR arrestin ag inactive.
`Cc1ccc(-c2nc3ccccc3[nH]2)cc1NC(=O)COc1ccccc1[N+](=O)[O-]` gave DRV1 agonist 79*, GALC G270D act inactive, PTAP-TSG101 blk inactive and B2AR arrestin ag inactive.
Screening COc1ccc(Cn2c(C(=O)O)c(CNCCc3cc(OC)ccc3OC)c3ccc(C)cc32)cc1 returned DRV1 agonist 106*, GALC G270D act inactive, PTAP-TSG101 blk inactive and B2AR arrestin ag inactive.
`Clc1cccc(-n2ncc3c(N4CCN(Cc5ccccc5)CC4)ncnc32)c1` gave DRV1 agonist -1, GALC G270D act inactive, PTAP-TSG101 blk inactive and B2AR arrestin ag inactive.
Cc1ccc(-c2nc(-c3cc4cccc(OCc5cccc(F)c5)c4oc3=O)no2)cc1 was read as DRV1 agonist 82*, GALC G270D act inactive, PTAP-TSG101 blk inactive and B2AR arrestin ag inactive.
Cc1ccc(NC(=O)CN2C(=O)COc3ccc(S(=O)(=O)NC4CCCC4)cc32)cc1Cl was read as DRV1 agonist 106*, GALC G270D act inactive, PTAP-TSG101 blk inactive and B2AR arrestin ag inactive.
Oc1c(Cl)cc(Cl)cc1Sc1cc(Cl)cc(Cl)c1O was read as DRV1 agonist 80* and GALC G270D act inactive.
Screening CCN(CC)CC(=O)OCC(=O)[C@@]1(O)CC[C@H]2[C@@H]3CCC4=CC(=O)CC[C@]4(C)[C@H]3[C@@H](O)C[C@@]21C returned DRV1 agonist 9 and GALC G270D act inactive.
O=S(c1cc(Cl)cc(Cl)c1O)c1cc(Cl)cc(Cl)c1O was read as DRV1 agonist 5 and GALC G270D act inactive.
Screening Cc1cc(O)c2ccccc2c1O returned DRV1 agonist 81* and GALC G270D act inactive.
`CC(C)NCC(O)c1ccc2ccccc2c1` (centres undefined) gave DRV1 agonist 68* and GALC G270D act inactive.
For CNC(=O)c1c[nH]c2ccc(S(=O)(=O)Nc3cccc(Cl)c3C)cc2c1=O the results were DRV1 agonist -4, GALC G270D act inactive, PTAP-TSG101 blk inactive and B2AR arrestin ag inactive.
For CCCN(CCC)CC(O)Cn1cc(/C=C/C(=O)c2ccc(OCC)cc2)c2ccccc21 (centres undefined) the results were DRV1 agonist inconclusive, GALC G270D act 35µM*, PTAP-TSG101 blk inactive and B2AR arrestin ag inactive.
For CC1CCCN(C(=O)c2cc3c(Cl)nc4ccccc4c3s2)C1 (centres undefined) the results were DRV1 agonist 108*, GALC G270D act inactive, PTAP-TSG101 blk inactive and B2AR arrestin ag inactive.
Cc1ccc(C(=O)n2nc(C)c(S(=O)(=O)N3CCOCC3)c2C)cc1 was read as DRV1 agonist 3, GALC G270D act inactive, PTAP-TSG101 blk inactive and B2AR arrestin ag inactive.
For CCOc1ccc(-c2cc(CCCC(=O)NCCc3cc(OC)c(OC)c(OC)c3)no2)cc1 the results were DRV1 agonist 72*, GALC G270D act inactive, PTAP-TSG101 blk inactive and B2AR arrestin ag inactive.
For CCC(C)n1c(=N)c(C(=O)NC2CCCCC2)cc2c(=O)n3cc(C)ccc3nc21 (centres undefined) the results were DRV1 agonist 6, GALC G270D act 32µM*, PTAP-TSG101 blk inactive and B2AR arrestin ag inactive.
For CC(C)n1nc(-c2cc3cc(O)ccc3[nH]2)c2c(N)ncnc21 the results were DRV1 agonist 0 and GALC G270D act inactive.
NS(=O)(=O)c1ccc(NC(=O)CN2C(=O)COc3ccc(Cl)cc32)cc1 was read as DRV1 agonist 93*, GALC G270D act inactive, PTAP-TSG101 blk inactive and B2AR arrestin ag inactive.
